Screening data (PubChem BioAssay)
KCNQ2 block: rat KCNQ2 potassium channel inhibitors, primary screen, cell-based, CHO-K1, FluxOR thallium flux, B-score | AID 2156, 2009 | Potassium voltage-gated channel subfamily KQT member 2 (Rattus norvegicus), O88943 | B-score at 10 µM | actives 1.1% (n = 310,000) | 20 min; stronger effect = lower value;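 active = fluorescence ratio B-score at most minus 3 library SDs, with starting brightness B-score within 2 library SDs, cut at about -5.5 in these data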
Target sequence (O88943 whole entry, looked up): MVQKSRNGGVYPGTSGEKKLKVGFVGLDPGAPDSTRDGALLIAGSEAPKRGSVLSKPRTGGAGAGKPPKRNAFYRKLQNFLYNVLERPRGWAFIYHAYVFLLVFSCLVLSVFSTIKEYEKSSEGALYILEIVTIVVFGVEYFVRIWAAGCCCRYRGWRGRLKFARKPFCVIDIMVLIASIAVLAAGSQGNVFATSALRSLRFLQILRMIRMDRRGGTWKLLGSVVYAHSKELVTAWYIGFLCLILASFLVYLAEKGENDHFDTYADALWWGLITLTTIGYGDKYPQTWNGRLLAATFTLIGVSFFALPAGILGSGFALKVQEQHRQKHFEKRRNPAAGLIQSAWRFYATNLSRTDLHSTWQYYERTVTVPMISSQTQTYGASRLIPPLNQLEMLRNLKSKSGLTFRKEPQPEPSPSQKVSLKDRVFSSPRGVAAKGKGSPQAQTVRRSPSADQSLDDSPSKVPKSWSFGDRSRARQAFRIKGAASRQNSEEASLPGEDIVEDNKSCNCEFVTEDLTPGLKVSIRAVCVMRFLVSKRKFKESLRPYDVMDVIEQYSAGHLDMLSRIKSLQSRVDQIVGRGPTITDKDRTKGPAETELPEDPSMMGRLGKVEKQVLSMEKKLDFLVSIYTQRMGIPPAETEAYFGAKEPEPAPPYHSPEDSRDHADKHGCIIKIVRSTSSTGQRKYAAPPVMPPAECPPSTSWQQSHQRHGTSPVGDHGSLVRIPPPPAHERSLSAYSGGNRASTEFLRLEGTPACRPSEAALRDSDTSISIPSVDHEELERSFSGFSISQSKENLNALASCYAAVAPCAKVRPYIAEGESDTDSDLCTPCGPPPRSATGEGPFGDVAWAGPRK
KCNQ2 pot: potentiators of rat KCNQ2 potassium channel; Potassium voltage-gated channel subfamily KQT member 2 (Rattus norvegicus), O88943; CHO-K1 KCNQ2, FluxOR thallium flux fluorescence; stronger effect = higher value; B-score at 10 µM; actives 0.54% (n = 310,000);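 active = fluorescence ratio B-score at least 3 SD of library B-scores, with initial fluorescence B-score within 3 of them, cut at about 5.3 in these data; same plate scores as AID 2156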;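 note: B-score of peak minus minimum over baseline fluorescence ratio after K+ and Tl+ stimulus; positive B-score means potentiation of KCNQ2 with more thallium influx and brighter signal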
A number is an active result; - = inactive; . = no result shown. Sampled rows, rich in hits. Any-hit rate of the full collection: about 1.6%.

SMILES	KCNQ2 block	KCNQ2 pot
COc1ccccc1NC(=O)N(Cc1ccco1)Cc1cc2cc(C)cc(C)c2[nH]c1=O	-6	-
Cc1ccc(C(c2cc(Br)ccc2O)N2CCSCC2)cc1 (centres undefined)	-5.8	-
CN(c1ccc(C(=O)N/N=C/c2cccc([N+](=O)[O-])c2)cc1)S(=O)(=O)c1ccccc1	-	.
CCC1CN(C)C2Cc3c([nH]c4ccccc34)C(=O)CC1C2C(=O)OC (centres undefined)	-	.
CCN1CCN(Cc2ccc(NC(=O)c3ccc(C)c(NC(=O)C(=O)c4c[nH]c5ccccc45)c3)cc2C(F)(F)F)CC1	-7.8	-
CC(=O)c1cnn(-c2ccccc2)c1C	-	-
COc1ccc(C(CCN2CCCC(C)C2)c2c(OC)cc(OC)c3c(-c4ccccc4)cc(=O)oc23)cc1 (centres undefined)	-6	-
Cc1ccc(SCCNC(=O)/C=C/c2ccc([N+](=O)[O-])cc2)cc1	-	6.2
O=C(NNC(=S)Nc1ccc(F)cc1)C1CC1c1ccc(Cl)cc1 (centres undefined)	-	-
CCOC(=O)N1CCN(C(=O)CSc2ccc(-c3cccnc3)nn2)CC1	-	-
CC(NC(=O)Cc1ccc(Br)cc1)c1ccccc1 (centres undefined)	-	.
CC1CCN(C(=O)CSc2nc3c(c(=O)n(C)c(=O)n3C)n2C)CC1	-	-
COc1ccccc1N1N=C(c2ccc([N+](=O)[O-])cc2)CC1c1ccccc1 (centres undefined)	-6.9	-
CCN(CC)C(=O)CC(c1ccccc1)c1ccco1 (centres undefined)	-	.
Cc1cc(Cn2ccnc2)c(C)c([N+](=O)[O-])c1Cn1ccnc1	-	-
COc1ccc(CNC(=O)C(c2ccc(C)o2)N(Cc2cccs2)C(=O)Cc2cccs2)cc1 (centres undefined)	-6.43	-
CCCCc1ccc(NC(=O)COCC)cc1	-	-
COCn1c(-c2ccc(OC)c(OC)c2)nc2ccccc21	-	.
Cc1ccc(C(=O)Nn2c(C)nc3ccccc3c2=O)cc1C	-	-
Cc1ccc(-c2csc(N3C(=N)SCC3=O)n2)cc1	-	-
Cc1c(OC(C)C(=O)NCc2ccncc2)ccc2c3c(c(=O)oc12)CCCC3 (centres undefined)	-	-
CCCN1CC=C2C(C#N)=C(N)C(C#N)(C#N)C(c3cccc(OC)c3OC)C2C1 (centres undefined)	-	.
CC1=C(C(=O)Nc2ccc(C(=O)NCCCN3CCCCC3)cc2)SCCO1	-	-
Cc1ccc[n+](CC(=O)Nc2cc(C(F)(F)F)ccc2Cl)c1	-	-
CC(=O)Nc1ccc(NCN2C(=O)C3C4CCC(C4)C3C2=O)cc1 (centres undefined)	-	-
SMILES	KCNQ2 block	KCNQ2 pot
COc1ccccc1NC(=O)COc1ccc2ccccc2c1	-	.
O=C(CCn1ccc2cc(S(=O)(=O)N3CCCC3)ccc21)NCc1cccc(F)c1	-	-
COC(=O)c1ccc(C2NCCc3cc(OC)c(OC)cc32)cc1 (centres undefined)	-	.
NC(=O)C1CCN(C2=C(Cl)C(=O)c3ccccc3C2=O)CC1	-12	-
O=[N+]([O-])c1ccc(C23CC4CC(CC(O)(C4)C2)C3)cc1	-	-
COc1ccc(C(=O)Nc2ccc3c(c2)C(=O)NC3=O)cc1	-	.
CCc1ccc(CN2CCCC(CCC(=O)N3CCN(c4ccccn4)CC3)C2)o1 (centres undefined)	-	-
CC(=N\NC(=O)c1ccc([N+](=O)[O-])cc1)/C(=N/O)C(=O)Nc1ccccc1	-5.8	-
[NH-]c1ncnc2c1N=C[N+]2=CC=CCO	-	-
N#CCCN/N=C(/Cc1nc2ccccc2[nH]1)c1cccc(Cl)c1	-5.98	-
O=C(CCl)NC(=O)NC12CC3CC(CC(C3)C1)C2	-	-
COc1ccc(C(CNC(=O)COc2ccc(Cl)c(C)c2)N2CCCCC2)cc1 (centres undefined)	-5.9	-
CC(=O)c1ccc(S(=O)(=O)N2CCN(C(=O)CSc3ccc(C)c(C)c3)CC2)cc1	-	.
Cc1ccc(NC(=O)c2cc(C(C)(C)C)nn2Cc2ccccc2)cc1	-	.
O=C(CN1CCCCCC1)Nc1ccccc1[N+](=O)[O-]	-	.
CC(C)c1ccc(/C=C/C(=O)n2nnc3ccccc32)cc1	-6.21	-
CCOc1ccc(C(=O)NCC(c2ccco2)N2CCc3ccccc3C2)cc1 (centres undefined)	-6.37	-
O=C(O)c1ccccc1/C=N/Nc1nc(N2CCCCC2)nc(N2CCCCC2)n1	-	.
CCCOc1ccc(N2C(=O)CC(NCC(=O)OCC)C2=O)cc1 (centres undefined)	-	-
O=C(NCC(c1ccco1)N1CCc2ccccc2C1)c1ccc(Cl)c([N+](=O)[O-])c1 (centres undefined)	-5.76	-
NC(=O)c1ccccc1NC(=O)CC12CC3CC(CC(Br)(C3)C1)C2	-	-
O=C(C[n+]1cc(-c2ccc(Cl)cc2)n2c1CCCCC2)c1ccccc1	-	.
Cc1ccc(NC(=O)C(Nc2ccccc2)c2ccccc2)cc1 (centres undefined)	-	.
CCOC(=O)C1=C(c2ccccc2)NC(N)=NC1c1ccc(OCc2ccc(Cl)cc2)c(OC)c1 (centres undefined)	-6.2	-
CCC(C)C(NC(=O)OCc1ccccc1)C(=O)NC(Cc1ccc(O)cc1)C(=O)OC (centres undefined)	-	-
SMILES	KCNQ2 block	KCNQ2 pot
Cc1ccc2cc(CN(Cc3ccco3)C(=O)NCc3ccccc3)c(=O)[nH]c2c1C	-	.
CN(CC(=O)Nc1ccc(F)cc1)C(=O)COC(=O)CNC(=O)c1sc2ccccc2c1Cl	-	-
Cc1cc(F)ccc1S(=O)(=O)Nc1ccccc1C(=O)Nc1ccccc1N1CCOCC1	-	.
CCn1c(=O)c([N+](=O)[O-])c(NCCN(C)C)c2ccccc21	-	.
O=C(Nc1ccccc1N1CCCC1)c1cc(S(=O)(=O)N2CCOCC2)ccc1Cl	-5.9	-
CC(C)(C)NC(=O)C1CC(=O)N(CCc2ccc(F)cc2)C1 (centres undefined)	-	.
COc1ccc(CNC(=O)C(c2ccc(C)o2)N(C(=O)c2csnn2)c2ccc(C(C)C)cc2)cc1 (centres undefined)	-6.1	-
O=C(Nc1ccccc1)c1ccc2nc(-c3ccco3)c(-c3ccco3)nc2c1	-6.5	-
CCn1cc(CCCC(=O)NCc2ccccc2OC)c2ccccc21	-	.
O=C(NCc1cccc(F)c1)c1ccc2nc(N3CCOCC3)sc2c1	-	.
Cc1ccc(/C=C2/NC(=O)N(Cc3ccccc3F)C2=O)s1	-	.
O=C(N/N=C/c1cccc(Oc2ccccc2)c1)c1cccc(Br)c1	-	.
Fc1ccccc1N1CCN(CC2CCCCC2)CC1	-	.
CCOC(=O)Cn1c(COc2ccccc2OC)[n+](C)c2ccccc21	-	-
CN(CC(=O)NC(c1ccccc1)c1ccccc1)Cc1nc2ccccc2c(=O)[nH]1	-6.64	-
Cc1cc(OCC(=O)NCCCn2ccnc2)c2c(C)c(C)c(=O)oc2c1	-	.
CCCCCCN1CC(=O)N2Cc3[nH]c4ccccc4c3C[C@H]2C1=O	-6.93	-
CC(Nc1ccccc1N1CCCCC1)C(=O)N1CCc2ccccc21 (centres undefined)	-	.
